# Literature values, collected in PubChem BioAssay AID977611.
# The campaign covered roughly 3,900 compounds. About 3,900 (100%) were called active. The limit is not given here; nearly all actives have Kd up to about 4200 µM. The set was probably picked from earlier hits. The list shows a part of the results. Numbered stars: 1 amine (or outer) side, 2 acyl side, 3 side chain; on linkers, the order of the positions; unused ones are H or OH. Starred links: 1 amine or outer side, 2 acyl side, 3 side chain; linkers in the order of their positions; H or OH if unused. *1 amine or outer side, *2 acyl side, *3 side chain or, on linkers, in order; H or OH if unused. Where a SMILES comes first, the peptide text is derived from it. Non-standard residues stand in square brackets, D forms with d. Square brackets hold non-standard residues; d marks the D form. Residues, ends and D or L forms follow the SMILES beside them. Peptide text beside a SMILES is read from it. [ ]: non-standard residue; d: D form. X1 = O=C([C@H](Cc1ccc(OS(O)(O)O)cc1)N[*:1])[*:2]; Thr(P(OH)3+) = C[C@@H](O[P+](O)(O)O)[C@H](N)C(=O)O
# Assay: PubChem AID 977611
# Settings: PDB protein-ligand complexes, literature Kd
compound,measurement,setting,value
CC(=O)N1CCC[C@H]1C(=O)N[C@@H](CC(C)C)C(=O)N[C@@H](Cc1c[n+](C)cn1CCCCCCCCc1ccccc1)C(=O)N[C@@H](CO)C(=O)N[C@H](C(N)=O)[C@@H](C)O[P+](O)(O)O (Ac-PL[X1]S[Thr(P(OH)3+)]-NH2),Kd,"protein: Serine/threonine-protein kinase PLK1 PBD, PDB entry 4o6w",0.003 µM (active)
H-MRYGQSPNM-OH,Kd,"protein: Protein HTP-2, PDB entry 4tzn",0.3 µM (active)
CC[C@H](C)[C@H](NC(=O)[C@H](CCC(=O)O)NC(=O)[C@H](CC(C)C)NC(=O)[C@@H](NC(=O)[C@H](CC(=O)O)NC(=O)[C@@H]1CCCN1C(=O)[C@H](CC(=O)O)NC(=O)[C@@H](N)CC(N)=O)[C@@H](C)O[P+](O)(O)O)C(=O)N[C@@H](Cc1ccc(O)cc1)C(=O)N[C@@H](CO)C(=O)O (H-NDPD[Thr(P(OH)3+)]LEIYS-OH),Kd,"protein: Serine/threonine-protein kinase RAD53, PDB entry 2a0t",15 µM (active)
NCC(=O)N[C@@H](CCCN=C(N)N)C(=O)NCC(=O)N[C@@H](CC(=O)O)C(=O)N[C@@H](CO)C(=O)N1CCC[C@H]1C(=O)O,Kd,"protein: Integrin alpha 5-beta 1, PDB entry 4wk2",0.115 µM (active)
O=C1CCN([C@H]2C[C@H](O)[C@@H](CO[P+](O)(O)O)O2)C(=O)N1,Kd,"protein: Thymidylate synthase, PDB entry 4knz",8.5 µM (active)
CC(C)C[C@H](NC(=O)[C@@H](N)CC(=O)O)C(=O)N[C@@H](Cc1ccc(O[P+](O)(O)O)cc1)C(=O)N[C@@H](CC(=O)O)C(=O)N[C@@H](Cc1ccc(O[P+](O)(O)O)cc1)C(=O)N[C@@H](Cc1ccc(O[P+](O)(O)O)cc1)C(=O)N1CCC[C@H]1C(=O)O,Kd,"protein: THROMBIN, LIGHT CHAIN & THROMBIN, HEAVY CHAIN, PDB entry 4ch2",1.03 µM (active)
H-NELNNNAP-OH,Kd,"protein: SPRY DOMAIN-CONTAINING SOCS BOX PROTEIN 1, PDB entry 2jk9",0.15 µM (active)
CC(C)C[C@H](N)C(=O)N[C@@H](Cc1ccc(O[P+](O)(O)O)cc1)C(=O)N[C@@H](CC(=O)O)C(=O)O,Kd,"protein: THROMBIN, LIGHT CHAIN & THROMBIN, HEAVY CHAIN, PDB entry 4ch8",1.03 µM (active)
CC[C@H](C)[C@H](NC(=O)[C@H](Cc1ccc(O[P+](O)(O)O)cc1)NC(=O)[C@H](CC(=O)O)NC(=O)[C@@H](N)CC(N)=O)C(=O)N[C@@H](CC(=O)O)C(=O)N[C@@H](CC(N)=O)C(=O)N1CCC[C@H]1C(=O)O (H-ND[X1]IDNP-OH),Kd,"protein: E3 ubiquitin-protein ligase CBL, PDB entry 3bun",0.61 µM (active)
NC(=O)CC[C@H](NC(=O)[C@@H](N)Cc1cnc[nH]1)C(=O)N[C@@H](Cc1ccc(O[P+](O)(O)O)cc1)C(=O)N[C@@H](Cc1ccc(O[P+](O)(O)O)cc1)C(=O)N[C@@H](CC(N)=O)C(=O)N[C@@H](CC(=O)O)C(=O)N[C@@H](Cc1ccccc1)C(=O)N1CCC[C@H]1C(=O)O (H-HQ[X1][X1]NDFP-OH),Kd,"protein: Grb2 SH2 domain, pY-Clamp Shc1_pY239/240, PDB entry 4jmh",0.0021 µM (active)
NC1NC(=O)c2ncn([C@H]3CC[C@@H](CO[P+](O)(O)O[P+](O)(O)O[P+](O)(O)O)O3)c2N1 (stereo partly drawn),Kd,"protein: DNA polymerase X from Thermus thermophilus HB8, PDB entry 3au6",0.012 µM (active)
NC1C=CN([C@@H]2O[C@H](CO[P+](O)(O)O[C@H]3[C@@H](O)[C@H](n4cnc5c4NC(N)NC5=O)O[C@@H]3CO[P+](O)(O)O[C@H]3[C@@H](O)[C@H](n4cnc5c4NC(N)NC5=O)O[C@@H]3CO[P+](O)(O)O[C@H]3[C@@H](O)[C@H](n4cnc5c4NC(N)NC5=O)O[C@@H]3CO[P+](O)(O)O)[C@@H](O[P+](O)(O)O)[C@H]2O)C(=O)N1 (stereo partly drawn),Kd,"protein: Heat resistant RNA dependent ATPase, PDB entry 4i67",0.45 µM (active)
NC1NC(=O)c2ncn([C@@H]3O[C@H](CO[P+](O)(O)O[P+](O)(O)O[P+](O)(O)O)[C@@H](O)[C@H]3O)c2N1 (stereo partly drawn),Kd,"protein: ADP-ribosylation factor 6, PDB entry 4kax",17 µM (active)
NC1NC(=O)c2ncn([C@@H]3O[C@H](CO[P+](O)(O)O[P+](O)(O)O)[C@@H](O)[C@H]3O)c2N1 (stereo partly drawn),Kd,PDB entry 4lps,1.8 µM (active)
same,Kd,"protein: Atlastin-1, PDB entry 4ido",11.6 µM (active)
same,Kd,"protein: Methylmalonyl-CoA mutase accessory protein, PDB entry 4jyc",0.2 µM (active)
same,Kd,"protein: Ras-related protein Rab-8A with Guanine nucleotide exchange factor GRAB, PDB entry 4li0",0.26 µM (active)
same,Kd,"protein: Ras-related protein Rab-8A, PDB entry 4lhv",0.0001 µM (active)
NC1NC(=O)c2ncn([C@@H]3O[C@H](CO[P+](O)(O)O[P+](O)(O)N[P+](O)(O)O)[C@@H](O)[C@H]3O)c2N1 (stereo partly drawn),Kd,"protein: Atlastin-1, PDB entry 4idn",5.77 µM (active)
same,Kd,"protein: GTPASE IMAP FAMILY MEMBER 7, PDB entry 3zjc",9 µM (active)
same,Kd,"protein: Methylmalonyl-CoA mutase accessory protein, PDB entry 4jyb",0.11 µM (active)
O=C(O)CCc1c[nH]c2ccccc12,Kd,"protein: Protease (Q7K, L33I, L63I, C67A, C95A mutation), PDB entry 4ejl",7.2 µM (active)
O=C(O)c1c[nH]c2ccccc12,Kd,"protein: INTEGRASE, PDB entry 4ahu",5400 µM (active)
CSCC[C@H](NC(=O)CNC(=O)[C@@H](N)C(C)C)C(=O)N[C@@H](Cc1cnc[nH]1)C(=O)N[C@@H](CO[P+](O)(O)O)C(=O)N[C@@H](CCCCN)C(=O)NCC(=O)N[C@H](C(=O)N[C@@H](CCC(N)=O)C(=O)N[C@H](C(=O)O)[C@@H](C)O)[C@@H](C)O,Kd,"protein: DYNEIN LIGHT CHAIN 1, CYTOPLASMIC, PDB entry 3zkf",0.96 µM (active)
H-VGMHSKGTQTA-OH,Kd,"protein: DYNEIN LIGHT CHAIN 1, CYTOPLASMIC, PDB entry 3zke",0.16 µM (active)
NCc1csc(-c2cccs2)n1,Kd,"protein: CATIONIC TRYPSIN, PDB entry 4aba",153 µM (active)
Cc1noc(C)c1-c1cc(NS(=O)(=O)c2ccccc2)cc(C(=O)O)c1,Kd,"protein: ATPase family AAA domain-containing protein 2 ATAD2A bromodomain, PDB entry 4tu4",175 µM (active)
O=C(O)c1cccc2ccoc12,Kd,"protein: INTEGRASE, PDB entry 4ahs",6400 µM (active)
O=C(O)Cc1cc(O)ccc1O,Kd,"protein: HOMOGENTISATE 1,2-DIOXYGENASE, PDB entry 4aq6",15.8 µM (active)
CC(C)C[C@H](NC(=O)[C@@H](N)CO)C(=O)N[C@@H](CCC(=O)O)C(=O)N[C@H](C(=O)N[C@H](C(=O)N[C@@H](CCC(=O)O)C(=O)N[C@@H](C)C(=O)N[C@@H](CC(=O)O)C(=O)N[C@@H](C)C(=O)N[C@H](C(=O)N[C@@H](Cc1ccccc1)C(=O)N[C@H](C(=O)N[C@@H](CCC(N)=O)C(=O)O)C(C)C)[C@@H](C)O)[C@@H](C)O[P+](O)(O)O)C(C)C (H-SLEV[Thr(P(OH)3+)]EADATFVQ-OH),Kd,"protein: FHA1 Domain of Rad53, PDB entry 1k3q",0.3 µM (active)
CC(C)C[C@H](NC(=O)[C@H](Cc1ccccc1)NC(=O)[C@H](CCC(=O)O)NC(=O)[C@H](C)NC(=O)[C@@H](NC(=O)[C@H](CC(C)C)NC(=O)[C@H](CCC(=O)O)NC(=O)[C@H](CC(=O)O)NC(=O)[C@H](CCC(=O)O)NC(=O)[C@H](CO)NC(=O)[C@H](C)N)C(C)C)C(=O)N[C@@H](CCC(N)=O)C(=O)N[C@@H](CC(=O)O)C(=O)N[C@@H](CCC(N)=O)C(=O)N[C@@H](CC(N)=O)C(=O)O (H-ASEDELVAEFLQDQN-OH),Kd,"protein: PEROXISOMAL MEMBRANE PROTEIN PEX14, PDB entry 4bxu",0.1 µM (active)
CC(C)C[C@H](NC(=O)[C@H](CC(C)C)NC(=O)CNC(=O)[C@@H](NC(=O)[C@H](CC(=O)O)NC(=O)[C@H](CC(=O)O)NC(=O)[C@H](Cc1ccc(OS(O)(O)O)cc1)NC(=O)[C@H](Cc1ccc(OS(O)(O)O)cc1)NC(=O)[C@H](CO)NC(=O)[C@@H](NC(=O)[C@@H](NC(=O)CNC(=O)[C@H](Cc1ccccc1)NC(=O)[C@@H](NC(=O)[C@H](CCC(=O)O)NC(=O)[C@@H](N)C(C)C)[C@@H](C)O)[C@@H](C)O)[C@@H](C)O)C(C)C)C(=O)O (H-VETFGTTS[X1][X1]DDVGLL-OH),Kd,"protein: CC chemokine (CCL11/ eotaxin-1), PDB entry 2mpm",1.3 µM (active)
H-AFFAQLQLDAETGEFL-OH,Kd,"protein: Kelch-like ECH-associated protein 1, PDB entry 2flu",0.02 µM (active)
